Reference: PubChem BioAssay (NCATS)
Records with an inconclusive call do not appear. A number with no mark means an inactive call. The source made the active and inactive calls. The call rests on the fitted dose curve; in most records, active means well fitted inhibition curve with a large enough effect; inconclusive means small, poorly fitted or top-dose-only effect; inactive means flat fitted curve, though single readings scatter. Residues, ends and D or L forms follow the SMILES beside them.

Assay: BET inhibitor-based combinations targeting novel dependencies in MECOM-rearranged (r) AML: AML-191 cell line (AID 2202236; further: nearly all actives have a fitted effect of over 35% in size;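 on viability (% of control): plate controls were vehicle wells for no effect and wells without cells for full effect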)
Details: AML-191 viability, CellTiter-Glo luminescence, 48 h; series mostly up to 46 µM; viability (% of control): at the top concentration
Method in brief: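 AML cell lines seeded at 500 cells/well, treated with 11-point dose curves for 48 h. Viability by CellTiter-Glo luminescence, normalised to DMSO and empty wells; activity expressed as AUC and per-cell-line Z-transformed AUC.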
Potency means the concentration at half of the fitted maximal effect.

SMILES | Potency | viability (% of control)
CN1CCN(c2ncc(-c3cc(Cl)cc(Cl)c3Cl)c(N)n2)CC1 | 16.6 µM (active) | –
CN(C)CCN1C(=O)c2cccc3cc(N)cc(c23)C1=O | 13.2 µM (active) | –
Fc1ccc(Cl)cc1-c1nc(Nc2ccncc2)c2nccnc2n1 | – | 96%
CCCCCN=C(N)N/N=C/c1c[nH]c2ccc(OC)cc12 | 18.6 µM (active) | –
O=[N+]([O-])c1cn2c(n1)OC[C@@H](OCc1ccc(OC(F)(F)F)cc1)C2 | – | 109%
CN1CCN2c3ncccc3Cc3ccccc3C2C1 (configuration not stated) | – | 107%
C=C1c2cccc(O)c2C(O)=C2C(=O)[C@@]3(O)C(O)=C(C(N)=O)C(=O)[C@@H](N(C)C)[C@@H]3[C@@H](O)[C@H]12 | – | 88.9%
Cn1c(=O)c2c(ncn2CC(O)CO)n(C)c1=O (configuration not stated) | – | 109%
COC(=O)[C@H](Cc1ccccc1)NC(=O)[C@@H](N)CC(=O)O (H-Asp-Phe-OMe) | – | 105%
NC(=O)Nc1sc(-c2ccc(F)cc2)cc1C(N)=O | 1.86 µM (active) | –
O=C(O)c1nc(=O)[nH]c(=O)[nH]1 | – | 102% [at 15.6 µM]
CCCn1c(=O)c2[nH]c(C34CC5CC3C[C@@H](C5)C4)nc2n(CCC)c1=O | 16.6 µM (active) | –
O=C(O)C(O)Cc1ccc(O)c(O)c1 (configuration not stated) | – | 106% [at 92.2 µM]
Cc1ccc(C(C)(O)c2nc3ccccc3s2)c(C)c1 (configuration not stated) | – | 95.5%
N#Cc1ccnc(Nc2cc(C3CCN(C4COC4)CC3)cc(N3CCC(F)(F)C3)n2)c1 | 2.95 µM (active) | –
COc1cc(OC)c(C(=O)CCCN2CCCC2)c(OC)c1 | – | 102%
COc1ccc(C=Cc2cc(OC)c(OC)c(OC)c2)cc1NC(=O)[C@H](N)CO | 0.332 µM (active) | –
